# High-throughput results from PubChem.
# NLRP3 yeast inh: NALP3 inhibition in yeast; Yeast reconstituted NLRP3/ASC/caspase-1, beta-gal luminescence, 24 h; inhibition, % at 10 µM; hit rate 0.39% among 330,000; AID 2825;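 active = inhibition of 50% or more; inactive = inhibition below 50%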;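 note: plate controls were induced DMSO wells for no effect and uninduced yeast grown without galactose for full effect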
# tim23-1 inh: growth inhibitors of tim23-1 mutant yeast; S. cerevisiae tim23-1 growth, BacTiter-Glo luminescence, 24 h; inhibition, % at 20 µM; hit rate 1.3% among 330,000;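 active = growth inhibition of the mutant yeast at or above 50%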;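 note: temperature-sensitive mutant grown at 25 °C; plate controls were DMSO-treated mutant yeast for no effect and medium wells lacking yeast for full effect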
# TIM10 inh: inhibits growth of TIM10 yeast strain | S. cerevisiae TIM10 strain growth, BacTiter-Glo luminescence, 24 h | inhibition, % at 10 µM | hit rate 1.4% among 330,000 | AID 463195;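 active = inhibition of 40% or more at the single tested concentration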;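 note: wild-type TIM10 isogenic control strain grown at permissive 25 °C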
# PfHsp90 set2: inhibits growth of yeast expressing Plasmodium falciparum Hsp90. S. cerevisiae expressing PfHsp90, BacTiter-Glo ATP, 48 h; yeast lacking PDR1 and PDR3 efflux regulators. inhibition, % at 9.4 µM. hit rate 0.32% among 310,000. AID 504621;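 active = every replicate shows inhibition above about 80%, whatever the replicate mean, limit read from the data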;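 note: 0% = DMSO neutral controls and 100% = 20 µM radicicol positive controls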
# tim10-1 inh: inhibits growth of tim10-1 mutant yeast; hit rate 2.2% among 330,000; inhibition, % at 20 µM; AID 463190; S. cerevisiae tim10-1 ts strain growth, BacTiter-Glo, 24 h;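 active = inhibition of at least 40%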;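 note: mutant grown at 25 °C; 0% = DMSO wells with yeast and 100% = wells holding no yeast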
# NALP1 yeast inh: inhibitors of NALP1 inflammasome in yeast. S. cerevisiae NALP1/ASC/caspase-1 growth, X-gal OD620, 72 h. inhibition, % at 10 µM. hit rate 0.61% among 280,000; in the data active = inhibition mostly above about 24%, no sharp cut-off; inactive = mostly below about 32%
# tim10-1 confirm: tim10-1 yeast growth inhibition, confirmed; shares compounds with tim10-1 inh; S. cerevisiae tim10-1 ts strain growth, BacTiter-Glo, 24 h; inhibition, % at 20 µM; hit rate 56% among 7,400; AID 463213;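 active = inhibition of yeast growth at or above a set limit in either of two repeat tests at 20 µM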;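 note: tim10-1 mutant grown at permissive 25 °C to find synthetic lethal compounds; 0% = DMSO yeast wells and 100% = medium wells without yeast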
# The depositor's hits bear a star; / = no result shown. Only some compounds are listed: those with a hit (about 4.1% of all), similar ones and a draw of the others.
SMILES,NLRP3 yeast inh,tim23-1 inh,TIM10 inh,PfHsp90 set2,tim10-1 inh,NALP1 yeast inh,tim10-1 confirm
Cc1cccc(NC(=S)/N=C(\N)Nc2nc(C)c3ccccc3n2)c1,19,35,33,-4,44*,26,27
CC(C)(C)OC(=O)N1CCC[C@H]1c1nnc(SCc2ccc(Cl)cc2Cl)o1,20,38,19,-22,40*,-2,18
Cc1ccc(S(=O)(=O)N2CCCCC2)cc1C(=O)OC1CCCCC1=O (stereo not drawn),2,28,14,/,41*,/,28
COc1ccc(C2=NN(C(C)=O)CC2c2cccc([N+](=O)[O-])c2)cc1 (stereo not drawn),10,34,4,-6,43*,7,-11
COC(=O)[C@@H](Cc1c[nH]c2ccccc12)NC(=O)CCC(=O)c1ccc(Br)cc1,7,24,15,10,34,18,/
Cc1ccc(C(c2c(C)[nH][nH]c2=O)c2c(C)[nH][nH]c2=O)cc1,27,20,11,8,42*,1,30
CCOc1ccccc1N1C(=O)CC(Sc2n[nH]c(-c3ccccc3)n2)C1=O (stereo not drawn),22,13,32,19,53*,37,53*
CCCC(=O)NC(c1ccc(N(C)C)cc1)c1ccc2cccnc2c1O (stereo not drawn),14,42,-92,1,-26,-5,/
COc1cccc(N2CCN(C3CC(=O)N(c4ccc(F)c(Cl)c4)C3=O)CC2)c1 (stereo not drawn),19,47,28,-5,41*,16,26
CCSc1nncn1/N=C/c1ccc(OC)c(OC)c1,0,-5,-11,-30,-4,/,/
O=P(OC1CCCCC1)(OC1CCCCC1)C(O)c1c(Cl)cccc1Cl (stereo not drawn),-23,43,34,-65,43*,2,23
CC(=O)C1=C(O)C(=O)N(c2ccccn2)C1c1cccc(F)c1 (stereo not drawn),5,37,5,23,-6,4,/
CC[C@@H](C)[C@H](NC(=O)OC(C)(C)C)c1nnc(S(=O)(=O)Cc2cc(C)ccc2C)o1,15,43,35,106*,52*,-4,57*
CCc1nc(SCc2nc3ccccc3[nH]2)c2oc3ccccc3c2n1,43,26,10,13,40*,-5,19
Cc1cc2ncn(/N=C/c3ccc(-c4ccccc4)o3)c2cc1C,-2,-10,30,/,47*,14,17
O=C(Cc1ccc(Cl)cc1)Nc1ccc(Br)cn1,8,31,16,-13,41*,-2,16
O=C(/C=C/c1cccnc1)c1ccc(F)c(F)c1,21,33,18,5,40*,20,26
Cc1ccc(S(=O)(=O)CCc2nnc(NC(=O)c3ccccn3)s2)cc1,5,19,8,-6,44*,-2,29
O=C1CC(N2CCCN(C3CC(=O)N(c4ccc(F)cc4)C3=O)CC2)C(=O)N1c1ccc(F)cc1 (stereo not drawn),26,36,22,8,47*,39*,42*
CCN(CC)S(=O)(=O)c1ccc(N2CCCC2)c(NS(=O)(=O)c2ccccc2)c1,-4,19,7,25,24,/,/
O=C(N(c1ccccn1)c1ccccn1)C12CC3CC(CC(C3)C1)C2,1,32,1,2,42*,5,28
CCOc1ccc(C(=O)N2CCN(c3cccc(Cl)c3)CC2)cc1,8,35,4,7,14,-6,/
COc1ccc(-c2csc(NC3OC(=O)c4c3ccc(OC)c4OC)n2)cc1OC (stereo not drawn),26,0,-4,8,-8,13,/
Cc1cccc(NC(=O)CSc2nc3nc4c(cc3c(=O)n2-c2ccccc2)CCCC4)c1,15,17,15,-18,29,35,/
Cc1ccc(C2=NNC(=Nc3ccc(F)cc3)SC2)cc1,/,/,/,-56,/,2,/
SMILES,NLRP3 yeast inh,tim23-1 inh,TIM10 inh,PfHsp90 set2,tim10-1 inh,NALP1 yeast inh,tim10-1 confirm
COc1ccc(/C=N/N(Cc2ccccc2)c2ccccc2)cc1O,-28,30,39,-37,51*,14,-21
N#Cc1ccc(NC(=O)C2=COCCO2)cc1,14,-1,4,16,-3,/,/
CC(=O)N(C)c1ccc(NC(=O)Cc2cccs2)cc1,12,6,-11,-30,10,10,/
Cc1nnc(-c2ccccc2)c(=O)n1/N=C/c1c(O)ccc2ccccc12,-1,32,37,-1,49*,8,19
Cc1coc(C)c1C(=O)CC1(O)C(=O)N(CCc2ccccc2)c2ccccc21 (stereo not drawn),15,27,4,/,44*,-3,34*
CC(=O)c1ccc(N=Nc2ccc(C)cc2)cc1,17,23,22,-5,13,7,/
CCOC(=O)C(C#N)=CN1CCNc2ccccc21,/,/,/,-2,/,/,/
CCSc1sccc1C1C(C#N)=C(N)N(c2cccnc2)C2=C1C(=O)CC(C)(C)C2 (stereo not drawn),-9,21,3,-1,31,13,/
COc1ccccc1/C=C/CN1CCC(n2nccc2NC(=O)CCc2ccccc2)CC1,9,10,12,-16,-8,-3,/
CCc1ccc(/C=C/C(=O)c2c(C)cc(C)[nH]c2=O)cc1,16,33,16,/,45*,/,38*
Cc1ccc(C(=O)CN(CCCC(N)=O)C(=O)c2ccncc2)cc1,-3,-7,-12,18,-18,/,/
Cc1cc(Cl)ccc1Oc1ccccc1C(=O)CC#N,2,46,14,8,52*,0,38*
CCC(C(=O)OCC(=O)N1CCN(S(=O)(=O)c2ccc(C)cc2C)CC1)c1ccccc1 (stereo not drawn),12,22,5,-15,6,/,/
Cc1sc2ccc3sccc3c2[n+]1C,17,25,20,4,43*,5,46*
CCCc1cc(C(=O)NNC(=S)NCc2ccccc2)cs1,15,17,34,39,44*,20,29
COc1ccc(Cl)cc1CC=NNC(=O)c1cccc(C)c1O,/,/,/,0,/,/,/
CCC(C)(C)n1nnnc1C(c1ccc(C)cc1)N1CCC(C)CC1 (stereo not drawn),-13,45,38,-12,41*,-3,36*
COc1ccc(/C=C/C(=O)NC(=S)NCc2ccccc2)cc1OC,13,31,29,3,33,4,/
COc1ccc(-c2nnc(SCC(=O)N3CCc4ccccc4C3)o2)cc1,29,43,36,-12,43*,6,27
COc1ccc(NC(=O)CN(C)C(=O)c2cn(-c3ccccc3)nc2-c2ccc(Cl)cc2)cc1,9,36,14,/,41*,/,20
Cc1ccc(Cl)cc1N1CCN(C(=O)c2ccc(CS(=O)Cc3ccc(Cl)cc3)o2)CC1 (stereo not drawn),1,3,2,2,45*,7,-20
